High-throughput results as filed in PubChem.
HCMV antiviral: human cytomegalovirus inhibition; HFF cells, HCMV-luciferase reporter, 72 h; active compounds read low; activity change, negative = inhibition, % at 57.5 µM; 410,000 compounds, 4.5% hits; in the data active = activity change below about -60%; inconclusive = no clear call, values can overlap the other calls; inactive = above about -39%
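Compounds were evaluated in HFFs infected with an HCMV luciferase reporter virus (MOI 1 PFU/cell). Luciferase in lysates collected 72 h post infection served as the replication measure.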
Lassa entry inh: Lassa virus entry inhibition. Lassa virus pseudotype entry inhibition, cell reporter. Potency, µM (series often up to 37.9 µM), most hits filed as inhibitors. 300,000 compounds, 1.2% hits; calls by dose curve; tested in HEK293 cells; note: nearly all actives have a fitted effect of over 50% in size
VACV Venus inh: inhibitors of vaccinia virus (Venus reporter); Vaccinia virus Venus reporter expression, fluorescence; Potency, µM (doses to about 36.5 µM), most hits filed as inhibitors; 330,000 compounds, 0.46% hits; AID 720580; calls by dose curve; tested in A549 cells; note: nearly all actives have a fitted effect of over 30% in size
Vaccinia mCherry: inhibitors of vaccinia virus infection (mCherry reporter signal); Vaccinia virus mCherry reporter infection, fluorescence; Potency, µM (highest dose often 36.5 µM), usual class: inhibitors; 310,000 compounds, 0.63% hits; AID 720579; calls by dose curve; tested in A549 cells; note: nearly all actives have a fitted effect of over 35% in size
HCV inh: inhibitors of hepatitis C virus infection. Huh7.5.1 HCVcc-Cre infection, luciferase reporter, 44 h. Potency, µM (highest dose often 41.8 µM), hits mostly inhibitors. 340,000 compounds, 3.4% hits; active = well fitted inhibition curve with a large enough effect; inconclusive = small, poorly fitted or top-dose-only effect, or another doubt; inactive = no such curve, though single readings can be large or run the other way
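After 44 h co-culture of compound, cells and HCVcc-Cre (~0.5 moi), substrate is added for 15 min at room temperature and luciferase measured over 15 sec. Cells were seeded at 1,000/well and pre-cultured 4 h.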
Marburg entry inh: Marburg virus entry inhibition; 300,000 compounds, 1.8% hits; Marburg virus pseudotyped entry inhibition, cell reporter; Potency, µM (series often up to 37.8 µM), actives largely listed as inhibitors; calls by dose curve; tested in HEK293 cells
Each line names hits and unclear results; the compound was inactive in the other large screens. Compounds with a hit are over-represented: about 7.8% of the library has one in this group of screens.

COC(=O)c1cc(Nc2nc3ccccc3nc2NS(=O)(=O)c2ccc(C)cc2)ccc1Cl	HCMV antiviral -105.5, VACV Venus inh inconclusive, Vaccinia mCherry inconclusive, Marburg entry inh inconclusive (no result: HCV inh)
COc1ccccc1N1CCN(C(=O)c2cccc3c(=O)c(C)c(-c4ccccc4)oc23)CC1	HCMV antiviral -66, HCV inh inconclusive (no result: Lassa entry inh)
Cc1cccc(C)c1NC(=O)CN1CCN(C(=O)CNC(=O)Cc2cccc3ccccc23)CC1	none (no result: Lassa entry inh, HCV inh, Marburg entry inh)
O=S(=O)(Nc1ccc(-c2ccc(N3CCCC3)nn2)cc1)c1ccc(OC(F)(F)F)cc1	Lassa entry inh inconclusive (no result: HCV inh, Marburg entry inh)
Cc1ccc(CNC(=O)Cn2cc(S(=O)(=O)Cc3ccccc3F)c3ccccc32)cc1	none (no result: HCV inh, Marburg entry inh)
COc1ccccc1OCC(=O)NN=C(Cc1ccccc1)Cc1ccccc1	HCMV antiviral -63, HCV inh inconclusive, Marburg entry inh inconclusive
O=C(CCS(=O)(=O)c1nc(-c2cccs2)cc(C(F)(F)F)n1)Nc1ccc(Br)cc1	HCMV antiviral -98, Marburg entry inh inconclusive (no result: HCV inh)
O=C1NC(=S)NC(=O)C1=Cc1ccc(Br)s1	HCMV antiviral -100, HCV inh inconclusive (no result: Lassa entry inh, VACV Venus inh, Vaccinia mCherry, Marburg entry inh)
CC(C)CN(CC(C)C)C(=O)c1cc(S(=O)(=O)N2CCCCC2)c[nH]1	HCMV antiviral inconclusive (no result: Lassa entry inh, VACV Venus inh, Vaccinia mCherry, Marburg entry inh)
CCCCC(CC)CNC(=O)c1[nH]c(C)c(C(C)=O)c1C (configuration not stated)	HCMV antiviral -65 (no result: Lassa entry inh, VACV Venus inh, Vaccinia mCherry)
O=[N+]([O-])c1ccc2nc(C3CCCCC3)[nH]c2c1	HCV inh inconclusive, Marburg entry inh inconclusive
NC(=S)N=Nc1c(O)n(CCCl)c2ccccc12	VACV Venus inh 1µM, Vaccinia mCherry inconclusive, HCV inh inconclusive
CCc1ccc(NC(=S)NC2CC3CCCC(C2)N3Cc2cccs2)cc1 (configuration not stated)	Lassa entry inh inconclusive, Vaccinia mCherry inconclusive, HCV inh 7.9µM, Marburg entry inh inconclusive
COC(=O)[C@@H]1[C@@H](c2cccc(C(F)(F)F)c2)NC(=O)N(Cc2ccccc2)[C@@H]1C	none (no result: HCMV antiviral, Lassa entry inh, VACV Venus inh, Vaccinia mCherry, HCV inh)
COc1ccc(NC(=O)COc2ccc(N(C)S(=O)(=O)c3ccc(Cl)cc3)cc2)cc1	HCV inh 11.2µM (no result: Lassa entry inh, VACV Venus inh, Vaccinia mCherry, Marburg entry inh)
Nc1ccccc1C(=O)OCCOc1ccccc1	Lassa entry inh inconclusive, Marburg entry inh 10µM (no result: Vaccinia mCherry)
CCN(CC)c1nc(C#N)cc(-c2ccc(OC)cc2)n1	Lassa entry inh inconclusive, VACV Venus inh inconclusive, HCV inh 7.1µM, Marburg entry inh inconclusive (no result: Vaccinia mCherry)
COc1ccc(NC(=O)COc2ccccc2C(=O)NCC(c2ccccc2)N(C)C)cc1Cl (configuration not stated)	Lassa entry inh 11.2µM, HCV inh inconclusive, Marburg entry inh inconclusive
CCC(CCC(C)C1CCC2C3CCC4CC(O)CC[C@@]4(C)C3CC[C@@]12C)C(C)C (some centres not stated)	none (no result: HCMV antiviral, Lassa entry inh, HCV inh, Marburg entry inh)
Cc1cccc(Oc2cc(NC(=O)c3ccccc3)cc([N+](=O)[O-])c2)c1	HCMV antiviral -64.5, Lassa entry inh inconclusive, VACV Venus inh inconclusive, HCV inh inconclusive, Marburg entry inh inconclusive
Fc1ccccc1N1CCN(c2ncnc3c2nc2n3CCCC2)CC1	HCMV antiviral -63.3 (no result: HCV inh, Marburg entry inh)
CCOc1ccc(C(=O)Nc2cc(-c3nc4cc(OC)ccc4o3)ccc2C)cc1[N+](=O)[O-]	Marburg entry inh inconclusive (no result: HCV inh)
Cc1cc(C)cc(NC(=O)c2ccc3oc(=O)c(S(=O)(=O)c4ccc(F)cc4)cc3c2)c1	Marburg entry inh inconclusive (no result: HCV inh)
COc1ccc(C(=O)N/N=C/c2ccc(OC)c(OS(=O)(=O)c3ccccc3)c2)cc1	HCMV antiviral inconclusive, Lassa entry inh inconclusive, Vaccinia mCherry inconclusive, HCV inh 10µM, Marburg entry inh inconclusive
C=C1C/C(C)=C/CCc2cc(OS(=O)(=O)C(F)(F)F)ccc2-c2ccc(OC)c(OC)c21	none (no result: Lassa entry inh, VACV Venus inh, Vaccinia mCherry, HCV inh, Marburg entry inh)
COc1ccc(CCNc2ncnc3c2cnn3-c2cc(Cl)ccc2C)cc1	HCMV antiviral -61, Lassa entry inh inconclusive (no result: HCV inh, Marburg entry inh)
CN1C(=CC=C2C=C(I)C(=O)C(I)=C2)C(C)(C)c2ccccc21	HCMV antiviral -77
CCOC(=O)N1CCN(C(=O)CN(c2cc(C)ccc2OC)S(=O)(=O)c2ccc(C)cc2)CC1	none (no result: HCV inh)
CCOC(=O)c1c(C)[nH]c(C(=O)OCC(=O)NCc2ccc(OC)c(OC)c2)c1C	HCV inh 10µM
